Results on 14 compounds are retold here after ChEMBL document CHEMBL1961873, “Compounds: GSK PKIS; Assays: Nanosyn kinase panel” (2012).

Each structure is given as a SMILES string.

In experiment [1] the target is T1, Muscle, skeletal receptor tyrosine-protein kinase (Homo sapiens) (UniProt O15146).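 Also: reported value is the mean percent inhibition of MuSK kinase.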
T1 sequence (whole entry): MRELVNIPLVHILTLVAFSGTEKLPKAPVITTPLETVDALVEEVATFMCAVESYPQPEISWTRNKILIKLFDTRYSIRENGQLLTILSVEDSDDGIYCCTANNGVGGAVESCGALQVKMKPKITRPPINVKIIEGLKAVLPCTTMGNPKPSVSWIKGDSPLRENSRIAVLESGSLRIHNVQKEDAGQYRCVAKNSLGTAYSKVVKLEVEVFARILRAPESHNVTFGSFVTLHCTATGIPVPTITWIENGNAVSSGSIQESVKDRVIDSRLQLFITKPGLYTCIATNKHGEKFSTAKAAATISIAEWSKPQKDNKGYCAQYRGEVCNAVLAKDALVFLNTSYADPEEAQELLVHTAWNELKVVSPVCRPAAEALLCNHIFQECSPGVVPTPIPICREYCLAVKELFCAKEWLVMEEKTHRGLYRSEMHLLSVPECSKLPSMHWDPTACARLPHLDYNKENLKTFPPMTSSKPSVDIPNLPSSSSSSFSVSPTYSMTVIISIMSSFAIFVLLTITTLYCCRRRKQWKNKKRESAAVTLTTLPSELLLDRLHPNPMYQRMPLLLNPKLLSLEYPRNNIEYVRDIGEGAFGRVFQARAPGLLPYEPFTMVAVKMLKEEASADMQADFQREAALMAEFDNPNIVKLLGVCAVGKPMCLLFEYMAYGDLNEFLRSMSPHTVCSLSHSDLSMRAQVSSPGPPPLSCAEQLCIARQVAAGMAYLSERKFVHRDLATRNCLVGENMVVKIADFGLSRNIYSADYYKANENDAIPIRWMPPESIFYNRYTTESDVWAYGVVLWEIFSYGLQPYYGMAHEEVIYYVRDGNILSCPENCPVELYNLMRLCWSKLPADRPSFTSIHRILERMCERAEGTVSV
Particulars: at 1 µM.

The target in experiment [2] is Platelet-derived growth factor receptor alpha (Homo sapiens) (UniProt P16234). The note with it: at 0.1 µM.
Chain of Platelet-derived growth factor receptor alpha (Homo sapiens) (P16234 whole entry): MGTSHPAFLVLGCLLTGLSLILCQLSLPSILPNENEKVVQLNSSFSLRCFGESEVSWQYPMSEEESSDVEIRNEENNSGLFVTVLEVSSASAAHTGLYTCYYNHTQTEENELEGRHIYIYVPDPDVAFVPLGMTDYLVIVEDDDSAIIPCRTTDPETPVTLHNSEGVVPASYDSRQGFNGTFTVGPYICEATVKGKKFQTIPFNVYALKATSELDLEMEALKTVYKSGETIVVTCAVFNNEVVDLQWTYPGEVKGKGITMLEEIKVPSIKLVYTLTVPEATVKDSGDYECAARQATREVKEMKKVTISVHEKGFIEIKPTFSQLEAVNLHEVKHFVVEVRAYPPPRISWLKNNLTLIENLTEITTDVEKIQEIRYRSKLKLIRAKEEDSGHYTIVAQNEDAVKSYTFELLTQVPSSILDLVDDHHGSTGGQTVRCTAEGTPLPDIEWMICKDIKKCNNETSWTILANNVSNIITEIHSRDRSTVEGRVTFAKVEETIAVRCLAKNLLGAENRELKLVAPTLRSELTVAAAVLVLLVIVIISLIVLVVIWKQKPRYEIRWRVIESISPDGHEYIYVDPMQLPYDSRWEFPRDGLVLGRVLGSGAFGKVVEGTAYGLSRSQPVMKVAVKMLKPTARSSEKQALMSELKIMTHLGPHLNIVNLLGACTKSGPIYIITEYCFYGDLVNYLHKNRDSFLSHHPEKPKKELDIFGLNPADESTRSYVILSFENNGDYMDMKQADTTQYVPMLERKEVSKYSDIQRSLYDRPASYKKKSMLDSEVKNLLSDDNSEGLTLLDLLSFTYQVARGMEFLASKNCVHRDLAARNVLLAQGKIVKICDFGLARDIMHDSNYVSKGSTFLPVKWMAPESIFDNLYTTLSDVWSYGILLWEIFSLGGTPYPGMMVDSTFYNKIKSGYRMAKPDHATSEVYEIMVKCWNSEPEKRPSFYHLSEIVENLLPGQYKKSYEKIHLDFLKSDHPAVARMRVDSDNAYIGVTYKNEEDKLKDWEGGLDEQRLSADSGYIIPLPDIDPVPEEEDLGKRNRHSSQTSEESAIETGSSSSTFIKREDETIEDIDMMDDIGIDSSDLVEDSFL
For experiment [3] the target is unchanged. Particulars: at 1 µM.
Experiment [4] has as its system Platelet-derived growth factor receptor alpha (Homo sapiens), P16234 [D842V]. The note with it: at 0.1 µM.
Experiment [5] has the same test system. Particulars: at 1 µM.
Experiment [6] has as its system Platelet-derived growth factor receptor alpha (Homo sapiens), P16234 [T674I]. Particulars: at 0.1 µM.
Experiment [7] shares this test system. The note with it: at 1 µM.
Experiment [8] has as its system Platelet-derived growth factor receptor alpha (Homo sapiens), P16234 [V561D]. The note with it: at 0.1 µM.
The test system is the same in experiment [9]. Particulars: at 1 µM.
Experiment [10] has as its target Platelet-derived growth factor receptor beta (Homo sapiens) (UniProt P09619). The note with it: at 0.1 µM.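 Also: reported value is the mean percent inhibition of the kinase.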

Chain of Platelet-derived growth factor receptor alpha (Homo sapiens), P16234 [T674I] (P16234 whole entry T674I): as the sequence (P16234 whole entry) above, with T674I counted along it
Chain of Platelet-derived growth factor receptor beta (Homo sapiens) (P09619 whole entry): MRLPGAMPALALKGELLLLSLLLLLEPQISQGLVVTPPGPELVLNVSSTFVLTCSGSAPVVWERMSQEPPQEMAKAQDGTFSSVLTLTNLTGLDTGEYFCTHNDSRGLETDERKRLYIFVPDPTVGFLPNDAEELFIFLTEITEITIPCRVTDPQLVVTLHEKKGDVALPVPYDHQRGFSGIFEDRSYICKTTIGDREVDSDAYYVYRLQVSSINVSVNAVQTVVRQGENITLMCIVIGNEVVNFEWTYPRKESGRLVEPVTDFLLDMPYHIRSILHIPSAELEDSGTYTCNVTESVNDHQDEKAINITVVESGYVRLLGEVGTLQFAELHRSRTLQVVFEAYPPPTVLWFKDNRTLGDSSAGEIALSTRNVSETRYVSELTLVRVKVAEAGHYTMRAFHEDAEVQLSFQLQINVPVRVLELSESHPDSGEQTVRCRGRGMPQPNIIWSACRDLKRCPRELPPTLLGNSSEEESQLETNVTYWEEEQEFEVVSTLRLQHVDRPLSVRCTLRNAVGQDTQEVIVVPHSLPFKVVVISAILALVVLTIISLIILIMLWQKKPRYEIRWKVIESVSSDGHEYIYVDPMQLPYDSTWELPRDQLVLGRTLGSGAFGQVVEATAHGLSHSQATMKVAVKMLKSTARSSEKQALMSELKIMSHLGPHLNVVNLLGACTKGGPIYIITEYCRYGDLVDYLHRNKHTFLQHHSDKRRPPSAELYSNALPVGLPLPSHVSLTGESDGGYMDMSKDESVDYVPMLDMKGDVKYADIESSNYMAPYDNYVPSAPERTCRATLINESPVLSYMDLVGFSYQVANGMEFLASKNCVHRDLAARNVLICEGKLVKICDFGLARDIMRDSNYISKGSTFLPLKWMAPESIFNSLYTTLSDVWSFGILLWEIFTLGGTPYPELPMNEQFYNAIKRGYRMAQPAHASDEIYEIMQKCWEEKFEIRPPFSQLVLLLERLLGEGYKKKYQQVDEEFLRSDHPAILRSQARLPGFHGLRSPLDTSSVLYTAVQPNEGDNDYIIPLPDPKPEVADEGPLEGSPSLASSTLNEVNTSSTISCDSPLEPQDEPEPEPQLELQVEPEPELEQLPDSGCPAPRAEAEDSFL
Chain of Platelet-derived growth factor receptor alpha (Homo sapiens), P16234 [D842V] (P16234 whole entry D842V): as the sequence (P16234 whole entry) above, with D842V counted along it
Chain of Platelet-derived growth factor receptor alpha (Homo sapiens), P16234 [V561D] (P16234 whole entry V561D): as the sequence (P16234 whole entry) above, with V561D counted along it

On to `Cc1ccc(O)cc1Nc1ccnc2cc(-c3ccccn3)ccc12`, for which the inhibition in experiment [1] came out at 5.77%; in [2] it was 67.2%; in [3], 89.5%; in experiment [4], 81.4%; in experiment [5], 96.2%; in experiment [6] it was 7.02%. The inhibition in experiment [7] turned out to be 6.98%; in [8], 70.4%; in experiment [9], 105%; in experiment [10], 53.4%.
For the compound `c1cc(-c2cnn3nc(N4CCOCC4)ccc23)nc(NC2CC2)n1`, the inhibition in [1] was found to be 9.05%; in experiment [2], 31.9%; in [3], 76.8%; in [4], 21.2%; in experiment [5], 75.8%; in [6], 2.78%. Moreover, the inhibition came out at 17.5% in experiment [7], 18.1% in [8], 72.4% in experiment [9] and 12.5% in experiment [10].
Turning to `CCNC(=O)O[C@H]1CN[C@H](C#Cc2cc3ncnc(Nc4ccc(OCc5cccc(F)c5)c(Cl)c4)c3s2)C1`, the inhibition in [1] was 3.77%; in experiment [2] it was 5.36%; in [3], 8.44%; in experiment [4], 1.55%; in experiment [5], 1.32%; in experiment [6], 4.01%. For the same compound, the inhibition in experiment [7] turned out to be 3.06%; in experiment [8], 1.45%; in experiment [9], 1.92%; in [10], 2.77%.
For `CCN(CC)S(=O)(=O)c1ccc(OC)c(Nc2ncc(-c3ccccc3)o2)c1`, the inhibition in experiment [1] worked out at 6.08%; in experiment [2], 12.7%; in experiment [3], 50.7%; in [4], 5.3%; in experiment [5], 23.2%; in [6], 8.47%. Besides, the inhibition in [7] amounted to 8.95%; in experiment [8] it was 10.1%; in [9], 39.2%; in experiment [10] it was 19.2%.
As for `N#Cc1c(NC(=O)CN2CCOCC2)sc2c1CCCC2`, the inhibition in experiment [1] was found to be 5.38%; in experiment [2], 6.84%; in experiment [3], 10.4%; in experiment [4] it was 3.81%; in experiment [5], 4.78%; in [6], 6.89%. The inhibition in [7] was determined as 9.82%; in experiment [8], 4.95%; in experiment [9], 3.92%; in [10], 2.42%.
As for `Fc1cccc(COc2ccc(Nc3ncnc4sc(-c5ccco5)cc34)cc2Cl)c1`, the inhibition in experiment [1] stood at 3.44%; in experiment [2], 13.5%; in experiment [3] it was 19.9%; in experiment [4], 3%; in [5], 2.87%; in experiment [6], 6.38%. The inhibition in experiment [7] amounted to 15.5%; in experiment [8] it was 6.49%; in [9], 4.1%; in experiment [10], 7.85%.
As for `COc1cc(N2CCN(C(C)C)CC2)ccc1Nc1nc(Nc2ccc(F)cc2C(N)=O)c2cc[nH]c2n1`, the inhibition in experiment [1] was determined as 13.2%; in experiment [2], 3.76%; in [3], 31.1%; in [4] it was 1.57%; in [5], 21.6%; in experiment [6], 1.91%. Also, the inhibition in experiment [7] is 5.04%; in experiment [8], 1.82%; in experiment [9], 21.8%; in experiment [10], 5.8%.
For `NS(=O)(=O)c1ccc(Nc2ncc(-c3ccccc3)o2)cc1`, the inhibition stood at 12.4% in experiment [1]; 7.81% in [2]; 34.8% in experiment [3]; 1.5% in experiment [4]; 10.2% in experiment [5]; 14.4% in experiment [6]. The inhibition worked out at 65.1% in [7], 25.7% in [8], 50.5% in experiment [9] and 12% in experiment [10].
For `Fc1ccc(-c2cc(-c3c[nH]nc3-c3ccccn3)ccn2)cc1`, the inhibition in experiment [1] was -0.34%; in [2] it was 5.93%; in [3], 19.8%; in [4] it was 4.02%; in [5] it was 21.2%; in experiment [6], 5.49%. For the same compound, the inhibition in experiment [7] was 10.1%; in experiment [8], 4.91%; in experiment [9] it was 11.8%; in [10], 3.85%.
As to `O=C(Nc1n[nH]c2cc(-c3ccc(F)cc3)ccc12)C1CC1`, the inhibition in [1] came out at 4.55%; in [2], 4.52%; in [3], 14.6%; in [4] it was 4.21%; in experiment [5] it was 12.9%; in [6] it was 3.24%. In addition, the inhibition in experiment [7] turned out to be 8.33%; in [8] it was 4.41%; in experiment [9] it was 13.2%; in experiment [10], 2.29%.
For the compound `CCCN1CCC(c2ccc(Nc3nc(Nc4cc(F)ccc4C(N)=O)c4cc[nH]c4n3)c(OC)c2)CC1`, the inhibition in experiment [1] stood at 15%; in experiment [2], 8.78%; in experiment [3], 46.5%; in experiment [4] it was 6.28%; in experiment [5] it was 43.8%; in [6], 4.13%. For the same compound, the inhibition in experiment [7] stood at 9.42%; in experiment [8], 8.22%; in [9], 36.4%; in experiment [10] it was 10.4%.
For the compound `COc1cc(Nc2nccc(Nc3ccc4c(C)n[nH]c4c3)n2)cc(OC)c1OC`, the inhibition was determined as 72.5% in experiment [1]; 76% in experiment [2]; 91.6% in experiment [3]; 50% in experiment [4]; 90.2% in experiment [5]; 11.4% in experiment [6]. The inhibition was determined as 59% in experiment [7], 71.4% in experiment [8], 96.5% in [9] and 74.4% in [10].
Regarding `[O-][S+]1CCN(Cc2ccc(-c3ccc4ncnc(Nc5ccc(OCc6cccc(F)c6)c(Cl)c5)c4c3)o2)CC1`, the inhibition in [1] worked out at 2.81%; in [2], 7.43%; in experiment [3], 13.2%; in [4], 4.45%; in [5], 6.91%; in [6], 4%. In addition, the inhibition in experiment [7] came to 6.97%; in experiment [8], 3.95%; in experiment [9] it was 8.29%; in [10], 4.69%.
Regarding `CS(=O)(=O)CCNCc1ccc(-c2ccc3ncnc(Nc4ccc(OCc5ccccc5)c(C(F)(F)F)c4)c3c2)o1`, the inhibition in experiment [1] is -0.25%; in [2], 6.22%; in experiment [3] it was 7.17%; in experiment [4], 2.98%; in [5], 2.15%; in [6], 3.58%. Further, the inhibition in experiment [7] was determined as 5.04%; in experiment [8] it was 3.38%; in experiment [9] it was 1.15%; in [10] it was 1.55%.
